Screening data from PubChem BioAssay.
This is a sample that favours compounds with a hit; in the whole collection about 2.4% have one here.
PHOSPHO1 block = PubChem AID 1565; inhibition, % at 13.3 µM; Phosphoethanolamine/phosphocholine phosphatase (Homo sapiens), Q8TCT1; 1.1% of 290,000 active; recombinant PHOSPHO1, absorbance phosphatase assay; in the data active means inhibition above about 60%
Target sequence (Q8TCT1 whole entry, looked up): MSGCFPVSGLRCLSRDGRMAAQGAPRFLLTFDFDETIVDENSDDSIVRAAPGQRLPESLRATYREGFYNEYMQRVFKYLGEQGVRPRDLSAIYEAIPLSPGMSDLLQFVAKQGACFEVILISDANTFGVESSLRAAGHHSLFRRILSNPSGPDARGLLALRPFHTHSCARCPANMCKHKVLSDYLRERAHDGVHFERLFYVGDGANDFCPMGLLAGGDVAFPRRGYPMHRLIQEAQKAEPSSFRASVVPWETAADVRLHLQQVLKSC
PABP FP inh = PABP poly(A) RNA binding inhibitors, primary screen, biochemical, fluorescence polarization, uHTS | Polyadenylate-binding protein 1 (Homo sapiens), P11940 | calls only at 35 µM | 1% of 290,000 active | AID 2014, 2009;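 further: calls also rest on retests at 20 µM and on dose response follow-up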
Efa HMGR inh = inhibitors of E. faecalis class II HMGR, primary screen, biochemical, Enterococcus faecalis; HMG-CoA reductase (Enterococcus faecalis, mvaE); purified E. faecalis HMGR, NADPH absorbance 340 nm kinetic; inhibition, % at 10 µM; 0.41% of 190,000 active; AID 1066, 2008;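 active means inhibition above a set limit, the median over all tested compounds plus 3 SD, cut at about 9.5% in these data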;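 further: enzyme runs in reverse so mevalonate oxidation gives rising NADPH absorbance; 0% = complete reaction with DMSO and 100% = background rate lacking mevalonate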
MLLE-PAM2 inh = inhibitors of PABP1 MLLE–PAM2 peptide binding, primary screen, biochemical, fluorescence polarization, FITC-PAM2, GST-MLLE; 0.36% of 360,000 active; Polyadenylate-binding protein 1 (Homo sapiens), P11940; inhibition, % at 20 µM; in the data active means inhibition above about 35%, passing the limit was not always enough;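 further: plate controls were DMSO wells with GST-MLLE for no effect and wells lacking GST-MLLE protein for full effect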
eIF4H FP inh = human eIF4H binding inhibitors, primary screen, translation initiation inhibitor project, biochemical, uHTS, fluorescence polarization. 0.94% of 290,000 active. eIF4H fluorescence polarization binding assay. inhibition, % at 35 µM. Eukaryotic translation initiation factor 4H (Homo sapiens), Q15056;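 further: calls also rest on retests at 20 µM and on dose response follow-up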
An asterisk follows results filed as active; i = inactive; ? = inconclusive; . = no result shown; + = active, no number. Unless noted, how the calls were made is not given here.

SMILES	PHOSPHO1 block	PABP FP inh	Efa HMGR inh	MLLE-PAM2 inh	eIF4H FP inh
Cc1ccccc1NC(=S)NC(=O)/C=C/c1ccco1	14	i	.	13	22
OC(c1ccc(F)cc1)c1nc(-c2cnc3ccccc3c2)cs1 (stereo not given)	.	.	.	4	.
O=C(Nc1cccc2nsnc12)c1ccc(-c2cccc(Cl)c2)o1	27	i	-5	-19	34
CCC(=O)N1CCN(c2ccc(NC(=O)c3ccccc3)cc2)CC1	63*	i	-9	-14	12
COc1ccc(-c2ncc(CN3CCN(CCC(C)C)C(CCO)C3)cn2)cc1 (stereo not given)	40	i	1	-9	-2
O=C1C=CC(=O)N1c1ccc2ccccc2c1	.	.	.	35	.
O=C(NCc1cccnc1)C1Cc2c(-c3ccc(Cl)cc3)ccnc2O1 (stereo not given)	.	.	.	-8	.
COc1ccc(C)cc1NC(=O)NNC(=O)C(C)Oc1ccc([N+](=O)[O-])cc1 (stereo not given)	-15	i	.	-9	-13
Cc1cccc(OCCN2C(=O)C(=O)c3cccc(C)c32)c1	-22	i	4	-6	1.1*
Nc1ccc(O)cc1C(=O)OCC(=O)c1ccc(C2CCCCC2)cc1	14	+	-1	1	93*
O=C(O)CCCNC(=O)Cc1ccccc1	42	i	.	0	4
C=CCn1c(SCC(=O)NC(=O)NCc2ccco2)nc2sc(CC)cc2c1=O	45	+	-2	-16	84*
COC(=O)C1CCN(CC(=O)Nc2sc3c(c2C#N)CCC3)CC1	-11	i	-1	-6	13
COc1ccc(/C=C2/NC(=O)CNC2=O)cc1	2	i	.	-16	-4
O=C1C(Cl)=C(N2CCN(Cc3ccccc3)CC2)C(=O)N1c1ccccc1	-42	+	-2	21	?
Cc1cc(NC(=O)c2ccc(Cl)cc2)no1	28	i	-4	11	-15
CCOc1cc(N2CCOCC2)c(OCC)cc1NC(=O)COC(=O)CCOc1cc(C)ccc1C	.	.	.	-9	.
CN(Cc1nc(-c2cnccn2)no1)C1CC(C)(C)NC(C)(C)C1	41	i	18*	-2	-6
O=C(NN1C(=O)/C(=C/C=C/c2ccco2)SC1=S)c1ccccc1O	86*	+	.	-78	94*
CN(C)S(=O)(=O)c1cccc(NC(=O)COC(=O)/C=C/c2ccc(Br)o2)c1	-4	+	.	-4	?
Cc1cc(C(=O)CSc2nnc(-c3ccccc3F)o2)c(C)n1Cc1cccs1	90*	?	3	-37	?
N#CC(C#N)=Cc1cccn1-c1ccc(S(N)(=O)=O)cc1	1	+	-2	9	0.5*
CN(C)C(CNC(=O)c1ccc(S(=O)(=O)Nc2ccccc2F)cc1)c1ccco1 (stereo not given)	.	.	.	-4	.
COc1ccc(/C=N/NC2=NCCCCC2)c(OC)c1	4	+	-6	-1	+
O=C(CSc1nnc(Nc2ccccc2)s1)NCC1CCCO1 (stereo not given)	.	.	.	-13	.
SMILES	PHOSPHO1 block	PABP FP inh	Efa HMGR inh	MLLE-PAM2 inh	eIF4H FP inh
CC(C)(C)c1cn(-c2ccc(Cl)cc2)c(=S)[nH]1	74*	i	1	-35	1
CC(=O)Oc1cc(C(C)C)c(OCCN(C)C)cc1C	-4	i	9.7*	-3	-9
Clc1ccc2nc(CSc3nncn3-c3ccccc3)cn2c1	24	i	-4	12	2
O=C(NCCO)C(=O)Nc1cc2c3c(c1)CCC(=O)N3CCC2	18	i	.	12	-8
Cc1ccc(NC(=O)c2ccc3nc[nH]c3c2)c(O)c1	37	i	16*	1	-17
O=C(NC(=S)Nc1ccc2c(c1)OCCO2)c1cccc(Br)c1	-7	i	-3	40*	0
O=C(Nc1cc(S(=O)(=O)Nc2ccc(Cl)cc2)ccc1N1CCCCC1)c1ccc(F)cc1Cl	-2	i	-5	43*	8
NCCCCc1cn(CC(=O)N2CCNCC2)nn1	30	+	-3	6	7
Cc1cc(C)c(NC(=O)CNC(=O)COC(=O)CN2C(=O)NC3(CCCC3)C2=O)c(C)c1	.	.	.	-16	.
CCCn1c(N)c(C(=S)NC(=O)C2CC2)c(=O)n(C)c1=O	-42	i	-3	41*	2
Nc1ccc(O)cc1C(=O)OCC(=O)C12CC3CC(CC(C3)C1)C2	16	+	2	-23	68*
C/C(Cl)=C/CSc1nc2c(c(=O)[nH]c(=O)n2C)n1C(C)C	-3	i	0	9	7
CCOC(=O)COc1nc(-c2ccco2)cc(-c2ccco2)c1C#N	12	+	.	-30	89*
CCCc1cc(=O)[nH]c(SCC(=O)c2ccc(S(=O)(=O)N3CCCC3)cc2)n1	1	i	0	29	-9
COc1ccccc1C(=O)Nc1nnc(-c2ccco2)s1	38	i	1	-3	35
Cc1ccc(C(=O)NCC(=O)Nc2cccc(C(F)(F)F)c2)cc1	-9	i	-6	-11	+
CN1c2ccsc2C(O)=C(C(=S)Nc2ccccc2)S1(=O)=O	94*	i	0	28	44
COC(=O)c1ccc(=O)c2nc3/c(=C/O)c(O)cc(=O)c3[nH]c12	18	+	.	6	85*
COc1ccccc1C1C=C(c2ccc(Cl)cc2)Nc2nc(NS(C)(=O)=O)nn21 (stereo not given)	0	i	-4	.	2
Cc1cc(C(=O)Nc2ccc(Cl)c(S(=O)(=O)N3CCOCC3)c2)c2ccccc2n1	.	.	.	-21	.
CCc1noc(C)c1C(=O)Nc1cc(S(=O)(=O)N2CCOCC2)ccc1OC(C)C	.	.	.	-51	.
Cc1ccc(C(=O)CSc2n[nH]c(C)n2)cc1	92*	i	0	23	-3
COc1ccc(-c2n[nH]c(=S)n2N)c(OC)c1	44	i	-10	-14	-1
Cc1ccc(C(=O)Sc2cccccc2=O)cc1	15	i	.	50*	43
O=C1CSC(c2cccnc2)N1c1ccc(F)cc1 (stereo not given)	-9	i	1	8	1
SMILES	PHOSPHO1 block	PABP FP inh	Efa HMGR inh	MLLE-PAM2 inh	eIF4H FP inh
COc1cnc(SCC(=O)O)[nH]c1=O	0	+	2	22	7
COc1ccc(CN2C(=O)/C(=C/c3ccc(-c4ccc(Cl)c(C(=O)O)c4)o3)SC2=S)cc1	9	i	-2	.	?
Cc1ccc(S(=O)(=O)N(C)c2ccc(C(=O)N(C)Cc3nc4ccccc4c(=O)[nH]3)cc2)cc1	.	.	.	2	.
CCOC(=O)C1=C(O)/C(=C\c2cccc(OC)c2)N=C1C	-5	i	1	-7	8
COc1ccc2c(c1)c1ccc3c(c1n2C)C(=O)C=CC3=O	-4	i	.	49*	5
Clc1ccc2ccc3cccnc3c2n1	61*	i	.	-6	-4
